Measurements: PubChem BioAssay AID1654 (Sanford-Burnham Center for Chemical Genomics, 2009)
Out of some 290,000 compounds screened, about 1,500 (0.52%) were called active. Shown is part of a subset that was picked to be rich in actives. Values without a mark were called inactive. No stated cut-off is given here; in the data, active means inhibition above about 50%; inactive means the rest.

molecular target: Dual specificity protein phosphatase 3 (Homo sapiens) (UniProt P51452); experiment: VHR1 phosphatase inhibitors, primary screen, biochemical, absorbance, uHTS (AID 1654); settings: recombinant VHR phosphatase, pNPP absorbance, at 13.3 µM, stronger effect = higher value
Sequence (P51452 whole entry, looked up): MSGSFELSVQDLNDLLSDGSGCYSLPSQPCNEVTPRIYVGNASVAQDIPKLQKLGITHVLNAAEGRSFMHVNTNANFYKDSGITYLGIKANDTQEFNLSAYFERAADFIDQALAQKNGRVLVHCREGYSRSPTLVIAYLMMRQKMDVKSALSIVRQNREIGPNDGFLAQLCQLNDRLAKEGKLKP

Row | Compound | inhibition
1 | NC(=O)N1CCc2ccccc21 | 30.9%
2 | CN(CC(=O)NCc1ccc(Cl)cc1)S(=O)(=O)c1cccs1 | 21.4%
3 | Cc1c(C(=O)NC(C)C2CC3CCC2C3)cccc1[N+](=O)[O-] (centres undefined) | 54.4% (active)
4 | Cc1cc(C)nc(NNC2=CC(=O)CC(C)(C)C2)n1 | 51.3% (active)
5 | COc1cccc(CNCc2ccc3c(c2)OCO3)c1 | 3.6%
6 | CSc1ncccc1C(=O)NC1CCCCCC1 | 21.8%
7 | Cc1noc(C)c1CCC(=O)N1CCCC(CO)(Cc2ccccc2)C1 (centres undefined) | 5.7%
8 | COc1cccc(C(=O)Nc2nnc(S(=O)(=O)N3CCCCC3)s2)c1 | 9.5%
9 | N#Cc1c(-c2ccccc2)nc(SCc2ccc([N+](=O)[O-])cc2)[nH]c1=O | 4.1%
10 | Cc1ccc(S(=O)(=O)NCC2CCC(C(=O)N3CCOCC3)CC2)cc1 (centres undefined) | 52% (active)
11 | O=C(CNC(=O)c1cccnc1)N/N=C/c1cc(Br)c(O)c(Br)c1 | 52.6% (active)
12 | O=C(O)c1cc(S(=O)(=O)N(Cc2ccccc2)c2ccccc2)ccc1Cl | 10.4%
13 | Cc1ccc(S(=O)(=O)N(CC(O)CN2C(=O)NC(C)(C)C2=O)c2cccc([N+](=O)[O-])c2)cc1 (centres undefined) | 6.7%
14 | Cc1ccc(C(=O)N2CCCC2)c(F)c1F | 11.9%
15 | CC(=O)N1c2ccc(S(=O)(=O)N3CCCC(C(=O)NCc4ccc(Cl)cc4)C3)cc2CC1C (centres undefined) | 52.7% (active)
16 | Nc1nonc1-n1nnc(C(=O)N/N=C\c2ccncc2)c1CN1CCCCC1 | 13%
17 | Cc1cc(N2C(=O)C(O)=C(C(=O)c3ccc(C)o3)C2c2ccc(OCc3ccccc3)cc2)no1 (centres undefined) | 12.3%
18 | O=C(CNC(=O)c1cccnc1)N/N=C/c1cccnc1 | 17.2%
19 | Cc1nc(Nc2ccc3c(c2)OCCO3)c2nnn(Cc3ccccc3Cl)c2n1 | 18.2%
20 | Cc1ccccc1Nc1c([N+](=O)[O-])ccc2nonc12 | 17.2%
21 | CCN(CC)c1ccc(/C=N/NC(=O)CNC(=O)c2cccnc2)cc1 | -4.7%
22 | CCCC(C)NC(=O)C1CCN(C(=O)C2CC(=O)N(c3ccc(C)cc3)C2)CC1 (centres undefined) | 13%

Row | Compound | inhibition
23 | CC(=O)N1c2ccc(S(=O)(=O)N3CCC(C(=O)NCc4ccc(F)cc4)CC3)cc2CC1C (centres undefined) | 34.4%
24 | COc1cc(C(=S)NCc2ccccc2)cc(Br)c1O | 25.9%
25 | Cc1nc(C)c(-c2nnc(-c3cccc(S(=O)(=O)N(C)C)c3)o2)cc1C(=O)NN | 1%
26 | Cc1ccc(NC(=S)N(CCCN2CCC(C)CC2)Cc2ccco2)cc1 | 53.6% (active)
27 | CCOC(=O)c1c(S(=O)(=O)Nc2ccc(CN3CCC(C)CC3)cc2)c(C)n(C)c1C | -22.3%
28 | COc1ccc2oc(=O)cc(-c3cc4ccccc4o3)c2c1 | 52.7% (active)
29 | Cc1ccc(C(NC(=O)N2CCCC2)C(Cl)(Cl)Cl)cc1F (centres undefined) | 51.3% (active)
30 | COCCN(C(=S)Nc1cccc(Cl)c1C)C(C)c1ccco1 (centres undefined) | 19.1%
31 | COC(=O)Cc1cnc(NC(=O)CSc2nc(C(C)C)cc(=O)[nH]2)s1 | -28.8%
32 | Cc1ccc(S(=O)(=O)Nc2nc(C)cc(-n3nc(C)cc3C)n2)cc1 | 28.3%
33 | COc1ccccc1S(=O)(=O)c1c(C)cc(C)[nH]c1=O | 8.8%
34 | CC(Sc1nnc(-c2ccccc2F)n1C1CC1)C(N)=O (centres undefined) | 11.3%
35 | Cc1cc(C)cc(NC(=S)NCCCN2CCOCC2)c1 | -2.7%
36 | Cn1nnc(NC(=S)NC(=O)c2ccccc2)n1 | 8.5%
37 | O=C1C(Cl)=C(N2CCOCC2)C(=O)N1c1ccccc1 | 29.6%
38 | CCOC(=O)C1CCN(C(=O)COc2cccc3ccccc23)CC1 | 1.1%
39 | CCCn1nnnc1NCc1ccc(CC)cc1 | 10.8%
40 | COc1cc2c(cc1OC)CN(C(=O)c1cc(S(=O)(=O)N3CCCCC3)ccc1Cl)CC2 | 8.6%
41 | COc1cccc(NC(=O)C2C(c3ccccc3)C2(Cl)Cl)c1 (centres undefined) | -7.8%
42 | Cc1ccc(-c2ccnc3[nH]n(-c4ccccc4)c(=O)c23)cc1 | 60% (active)
43 | CN(C)CCN(C(=O)C1=COCCO1)c1nc2ccc(Cl)cc2s1 | 17.5%
44 | CCOc1ncccc1C(=O)N(CC)CC(=O)Nc1ccc(NC(C)=O)cc1 | 1.3%
